The source of these data is PubChem BioAssay (NCI).

What all share (assay): NCI-60 one-dose screen, 48 h (100 = growth as untreated, 0 = no growth, -100 = all killed)
For one experiment, the system named is EKVX NSCLC. The following applies: 10 µM unless noted.
A further experiment relates to SN12C renal. The following applies: 10 µM unless noted.
A further experiment has as its system UO-31 renal. The following applies: 10 µM unless noted.
The next experiment relates to TK-10 renal. The settings on record: 10 µM unless noted.
The test system of the next experiment is ACHN renal. The settings on record: 10 µM unless noted.
In a further experiment the test system is CAKI-1 renal. The settings on record: 10 µM unless noted.
For the next experiment, the system named is A498 renal. The settings on record: 10 µM unless noted.
In the next experiment the test system is CCRF-CEM leukemia. The following applies: 10 µM unless noted.
The next experiment deals with MOLT-4 leukemia. The following applies: 10 µM unless noted.
The subject of a further experiment is SR leukemia. The following applies: 10 µM unless noted.
The subject of a further experiment is RPMI-8226 leukemia. The following applies: 10 µM unless noted.
For another experiment, the system named is OVCAR-8 ovarian. The following applies: 10 µM unless noted.
The next experiment relates to OVCAR-5 ovarian. The following applies: 10 µM unless noted.
For a further experiment, the system named is OVCAR-4 ovarian. The settings on record: 10 µM unless noted.
The next experiment has as its system SK-OV-3 ovarian. The settings on record: 10 µM unless noted.
The next experiment deals with IGROV1 ovarian. The following applies: 10 µM unless noted.
The test system of another experiment is OVCAR-3 ovarian. The settings on record: 10 µM unless noted.
For another experiment, the system named is HS 578T breast. The settings on record: 10 µM.
In a further experiment the test system is NCI/ADR-RES ovarian. The settings on record: 10 µM unless noted.

This is part of a sample that, as a whole, favours compounds with a hit. Of some 83,000 tested, about 20% had one in any assay.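 Assay: single dose, 48 h. Readout: percent growth (0 = no net growth; negative = cell death). Active: <10.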 Unmarked numbers belong to inactive results. Activity calls are given as the source filed them.

With `COC(=O)CNC(=O)[C@@H](OC)[C@@H]1Cc2cc3cc(OC4CC(OC5CC(O)C(O)C(C)O5)C(O)C(C)O4)c(C)c(O)c3c(O)c2C(=O)[C@H]1OC1CC(OC2CC(OC3CC(C)(O)C(O)C(C)O3)C(O)C(C)O2)C(O)C(C)O1` (some centres undefined), the growth was 20.2% with EKVX NSCLC; 13.7% with SN12C renal; 10.9% in the experiment with UO-31 renal; 21% in the experiment with TK-10 renal; -1.39% (active) in the experiment with ACHN renal; 43.5% in the experiment with CAKI-1 renal. Also, the growth with A498 renal was -74.3% (active); in the experiment with CCRF-CEM leukemia, 18%; in the experiment on MOLT-4 leukemia it was -2.56% (active); in the experiment with SR leukemia, 11.1%; with RPMI-8226 leukemia, 2.86% (active); in the experiment with OVCAR-8 ovarian, 12.4%. For the same molecule, the growth is 16.4% in the experiment with OVCAR-5 ovarian; 2.95% (active) in the experiment on OVCAR-4 ovarian; 24.3% with SK-OV-3 ovarian; 32% with IGROV1 ovarian; 3.71% (active) in the experiment with OVCAR-3 ovarian; -6.65% (active) with HS 578T breast. In the experiment on NCI/ADR-RES ovarian, the growth was 88.2%.

For `C=C1CC[C@@H]2[C@](C)(COC(C)=O)[C@H](OC(C)=O)CC[C@@]2(C)[C@@H]1C/C=C1/C(=O)OC[C@H]1OC(C)=O`, the growth was 103% in the experiment with EKVX NSCLC; 33.4% in the experiment on SN12C renal; 62.8% in the experiment with UO-31 renal; 16.9% in the experiment on TK-10 renal; 19.5% in the experiment with ACHN renal; 81.5% with CAKI-1 renal. Further, the growth with A498 renal was 90.6%; in the experiment on CCRF-CEM leukemia, -11.4% (active); in the experiment on MOLT-4 leukemia, -6.05% (active); in the experiment with SR leukemia it was 5.73% (active); in the experiment on RPMI-8226 leukemia it was 14.1%; in the experiment with OVCAR-8 ovarian, 27.1%. The growth in the experiment with OVCAR-5 ovarian was 53.7%; in the experiment on OVCAR-4 ovarian it was 66.5%; in the experiment with SK-OV-3 ovarian, 101%; in the experiment with IGROV1 ovarian it was 103%; in the experiment with OVCAR-3 ovarian it was -21.3% (active); in the experiment on HS 578T breast it was 100%. For the same molecule, the growth with NCI/ADR-RES ovarian is 25%.

Take `CNC(=O)c1cc(Oc2cccc3nc(Nc4ccc(Cl)c(F)c4)ccc23)ccn1`: the growth in the experiment on EKVX NSCLC is 71.1%; in the experiment with SN12C renal, 63.2%; in the experiment on UO-31 renal, 81.6%; in the experiment on TK-10 renal, 54.1%; in the experiment with ACHN renal it was 38.5%; in the experiment with CAKI-1 renal it was 87.9%. Besides, the growth with A498 renal is 83.8%; with CCRF-CEM leukemia, 91.3%; in the experiment on MOLT-4 leukemia, 69.2%; in the experiment on SR leukemia it was 62.2%; in the experiment with RPMI-8226 leukemia it was 99.5%; in the experiment with OVCAR-8 ovarian, 48.9%. The growth in the experiment with OVCAR-5 ovarian was 79.7%; in the experiment on OVCAR-4 ovarian, 8.11% (active); with SK-OV-3 ovarian it was 41.4%; with IGROV1 ovarian, 79.3%; in the experiment with OVCAR-3 ovarian, 52.2%; in the experiment on HS 578T breast, 37.5%. The growth in the experiment on NCI/ADR-RES ovarian is 49.5%.

With `CN1CCN(CC(=O)Nc2ccc(-c3nc4ccccc4s3)cc2)CC1`, the growth in the experiment on EKVX NSCLC is 83.7%; with SN12C renal, 77.7%; in the experiment with UO-31 renal it was 57.5%; with TK-10 renal, 94.8%; with ACHN renal, 71.2%; in the experiment with CAKI-1 renal, 73.5%. For the same molecule, the growth with A498 renal was 59.5%; in the experiment on CCRF-CEM leukemia, 63.7%; in the experiment on MOLT-4 leukemia, 78%; with SR leukemia, 6.26% (active); in the experiment on RPMI-8226 leukemia it was 88.1%; in the experiment with OVCAR-8 ovarian, 91.3%. Besides, the growth in the experiment on OVCAR-5 ovarian was 72.9%; with OVCAR-4 ovarian, 87.3%; with SK-OV-3 ovarian, 94.2%; in the experiment with IGROV1 ovarian, 80.6%; with OVCAR-3 ovarian, 99.2%; with HS 578T breast it was 93.7%. In the experiment on NCI/ADR-RES ovarian, the growth was 85.6%.

For `CNC(=O)c1cnc(C)nc1-c1cc(C(C)(C)C)c(O)c(C(C)(C)C)c1`, the growth in the experiment with EKVX NSCLC is 92.6%; in the experiment on SN12C renal it was 100%; in the experiment on UO-31 renal, 94.6%; with TK-10 renal, 101%; in the experiment on ACHN renal it was 101%; in the experiment on CAKI-1 renal it was 96.8%. Further, the growth is 112% with A498 renal; 106% in the experiment with CCRF-CEM leukemia; 95.7% in the experiment with MOLT-4 leukemia; 85% in the experiment on SR leukemia; 77.8% in the experiment on RPMI-8226 leukemia; 105% with OVCAR-8 ovarian. Besides, the growth in the experiment with OVCAR-5 ovarian was 102%; in the experiment on OVCAR-4 ovarian it was 89.7%; in the experiment on SK-OV-3 ovarian, 97.5%; with IGROV1 ovarian it was 103%; in the experiment with OVCAR-3 ovarian, 116%; in the experiment on HS 578T breast, 106%. Also, the growth in the experiment with NCI/ADR-RES ovarian is 110%.

In the case of `COCCN1CCN(Cc2ccc(-c3n[nH]c4c3C(=O)c3c(NC(=O)NN5CCOCC5)cccc3-4)cc2)CC1`, the growth was -3.26% (active) with EKVX NSCLC; 7.64% (active) in the experiment with SN12C renal; -14.2% (active) in the experiment on UO-31 renal; -30.9% (active) with TK-10 renal; 3.84% (active) in the experiment with ACHN renal; -18.3% (active) in the experiment on CAKI-1 renal. The growth in the experiment on A498 renal was -22% (active); in the experiment with CCRF-CEM leukemia, -15.3% (active); in the experiment with MOLT-4 leukemia it was -15% (active); with SR leukemia, -10.3% (active); in the experiment on RPMI-8226 leukemia it was -37.4% (active); with OVCAR-8 ovarian, -13.4% (active). The growth with OVCAR-5 ovarian was 9.54% (active); in the experiment with OVCAR-4 ovarian, -0.503% (active); in the experiment on SK-OV-3 ovarian it was -7.89% (active); with IGROV1 ovarian, -10.9% (active); in the experiment with OVCAR-3 ovarian it was 9.5% (active); in the experiment with NCI/ADR-RES ovarian, 5% (active).

Regarding `C[C@@H](N)c1ccc(C(=O)Nc2ccnc3[nH]ccc23)cc1`, the growth with EKVX NSCLC was 67%; with SN12C renal it was 51.8%; in the experiment with UO-31 renal, 13.4%; in the experiment with TK-10 renal, 46.2%; in the experiment with ACHN renal it was 36.7%; with CAKI-1 renal, 20.6%. The growth was 56.9% in the experiment with A498 renal; 25.5% in the experiment with CCRF-CEM leukemia; 42.2% with MOLT-4 leukemia; 9.45% (active) in the experiment with SR leukemia; 64.7% with RPMI-8226 leukemia; 36.2% in the experiment on OVCAR-8 ovarian. The growth in the experiment with OVCAR-5 ovarian was 42.9%; in the experiment on OVCAR-4 ovarian it was 69.9%; with SK-OV-3 ovarian, -45.2% (active); in the experiment on IGROV1 ovarian, 27.9%; with OVCAR-3 ovarian, 57.9%; in the experiment with NCI/ADR-RES ovarian, 84%.

Regarding `NC1(c2ccc(-c3nc4ccn5c(=O)[nH]nc5c4cc3-c3ccccc3)cc2)CCC1`, the growth is 40.6% in the experiment on EKVX NSCLC; 50.9% in the experiment with SN12C renal; 28.6% in the experiment with UO-31 renal; 44.3% in the experiment with TK-10 renal; 36.2% in the experiment on ACHN renal; 32.3% with CAKI-1 renal. Also, the growth was -62.8% (active) in the experiment with A498 renal; 1.33% (active) with CCRF-CEM leukemia; -13.2% (active) in the experiment with MOLT-4 leukemia; -23.4% (active) in the experiment with SR leukemia; 24.7% in the experiment with RPMI-8226 leukemia; 51.9% in the experiment on OVCAR-8 ovarian. In addition, the growth was 60.5% with OVCAR-5 ovarian; 63.2% in the experiment with OVCAR-4 ovarian; 3.19% (active) in the experiment on SK-OV-3 ovarian; 12.6% with IGROV1 ovarian; 39.7% with OVCAR-3 ovarian; 56.8% with NCI/ADR-RES ovarian.
